An excerpt weighted towards active compounds, which were near 6.8% of everything screened.
Pf Dd2 growth – inhibitors of Plasmodium falciparum Dd2 growth; activity change, % at 10 µM; AID 1159554; P. falciparum Dd2 growth, SYBR Green, 72 h; stronger effect = lower value; 94,000 tested, 2.3% active; in the data active means activity change below about -80%
T cruzi growth-1 – blocks T. cruzi growth in NIH3T3 culture. T. cruzi beta-gal in NIH3T3, GalScreen luminescence, 90 h. inhibition, % at 8.34 µM. 77,000 tested, 5.9% active. AID 624255;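 active means mean inhibition above about 93%, with at least 55% of replicates each passing it, limit read from the data, passing the limit was not always enough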
C diff growth – inhibitors of Clostridium difficile growth | Clostridium difficile clinical isolate growth, OD600, 24 h; stronger effect = lower value | growth activity, negative = inhibition, % at 16 µg/mL (by protocol) | 86,000 tested, 0.25% active;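 active means mean growth activity at or below -80% and every replicate also at or below -80%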
T cruzi growth-2 – inhibitors of T. cruzi proliferation. T. cruzi beta-gal in NIH3T3, GalScreen luminescence, 90 h. shares compounds with T cruzi growth-1. inhibition, % at 8.35 µM. 5,600 tested, 72% active. AID 651739;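 active means mean replicate inhibition above about 95% and at least 55% of replicates individually reaching it, limit read from the data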
T cruzi growth-3 – Trypanosoma cruzi proliferation inhibition | shares compounds with T cruzi growth-1 | T. cruzi beta-gal in NIH3T3, GalScreen luminescence, 90 h | inhibition, % at 2.09 µM | 5,600 tested, 21% active;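 active means mean inhibition above about 95%, with at least 55% of replicates also reaching it, limit read from the data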
NIH3T3 tox – NIH/3T3 (mouse) viability loss | cytotoxicity (signal decrease), % at 8.35 µM | shares compounds with T cruzi growth-1 | NIH/3T3 viability, CellTiter-Glo ATP luminescence, 90 h | AID 651742 | 5,600 tested, 14% active;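 active means mean signal decrease across replicates above about 35% based on untreated-well scatter, with enough replicates individually passing, limit read from the data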
NIH3T3 tox 2 – kills mouse NIH/3T3 fibroblasts. shares compounds with T cruzi growth-1. inhibition, % at 24.9 µM. NIH/3T3 viability, CellTiter-Glo ATP luminescence, 90 h. 5,600 tested, 56% active. AID 651744;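 active means mean loss of cell viability signal at or above a set limit, and enough replicates individually reaching it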
Large screens that a line does not name were inactive (follow-up assays come after a bar, where shown).

COC(=O)C[C@H]1CC[C@@H]2NC[C@H](O)COC[C@H]2O1	T cruzi growth-1 105 | T cruzi growth-2 inactive | T cruzi growth-3 inactive | NIH3T3 tox inactive | NIH3T3 tox 2 inactive
CCCC#Cc1ccc([C@H]2[C@H]3CN(C(=O)Cc4ccccn4)CCCCN3[C@H]2CO)cc1	T cruzi growth-1 119 | T cruzi growth-2 inactive | T cruzi growth-3 inactive | NIH3T3 tox inactive | NIH3T3 tox 2 inactive
O=C(Cc1cccnc1)N1CCCCN2[C@H](C1)[C@@H](c1ccc(C#CC3CCCC3)cc1)[C@@H]2CO	T cruzi growth-1 102 | T cruzi growth-2 107 | T cruzi growth-3 inactive | NIH3T3 tox inactive | NIH3T3 tox 2 104
CC(=O)N1[C@@H]2Cn3c(ccc(-c4cccc(C(=O)N(C)C)c4)c3=O)[C@H]1[C@@H](C(=O)O)[C@@H]2CO	none (no result: T cruzi growth-1)
N#Cc1cccc(-c2ccc([C@H]3[C@H](CO)N4CCCCN(C(=O)Cc5ccncc5)C[C@@H]34)cc2)c1	T cruzi growth-1 118 | T cruzi growth-2 100 | T cruzi growth-3 inactive | NIH3T3 tox inactive | NIH3T3 tox 2 52
COC(=O)[C@@H]1[C@@H](CO)[C@@H]2Cn3c(ccc(-c4ccncc4)c3=O)[C@H]1N2CCc1ccccc1	none (no result: Pf Dd2 growth)
O=C(Cc1ccccc1)N1CCCCN2[C@H](CO)[C@H](c3ccc(-c4ccccc4)cc3)[C@H]2C1	none
COC(=O)[C@H]1[C@H](CO)[C@H]2Cn3c(ccc(-c4cccc(OC)c4)c3=O)[C@@H]1N2C(=O)c1ccccc1F	none
CCCNC(=O)N1[C@@H]2Cn3c(ccc(-c4ccccc4OC)c3=O)[C@H]1[C@@H](C(=O)O)[C@@H]2CO	none
O=C(Cc1cccnc1)N1CCCCN2[C@H](CO)[C@H](c3ccc(C#CC4CC4)cc3)[C@H]2C1	none
CC=Cc1ccc2n(c1=O)C[C@@H]1[C@@H](CO)[C@H](C(=O)OC)[C@H]2N1CC1CCCC1 (mixture of isomers)	none (no result: T cruzi growth-1)
O=C(Cc1cccnc1)N1CCCCN2[C@H](CO)[C@H](c3ccc(C#CC4CC4)cc3)[C@@H]2C1	none
CC=Cc1ccc2n(c1=O)C[C@@H]1[C@@H](CO)[C@H](C(=O)OC)[C@H]2N1CC1CCCCC1 (mixture of isomers)	none
COC(=O)[C@@H]1[C@@H](CO)[C@@H]2Cn3c(cccc3=O)[C@@H]2N1CC1CC1	none
CCCNC(=O)N1[C@@H]2c3ccc(-c4cccc(C(=O)N(C)C)c4)c(=O)n3C[C@H]1[C@H](CO)[C@H]2C(=O)O	none (no result: T cruzi growth-1)
O=C(Cc1ccncc1)N1CCCCN2[C@H](C1)[C@@H](c1ccc(C#Cc3ccccc3F)cc1)[C@@H]2CO	none
O=C(Cc1ccccc1)N1C[C@@H]2[C@H](c3ccccc31)[C@H](CO)N2Cc1ccccc1	T cruzi growth-1 97 | T cruzi growth-2 101 | T cruzi growth-3 100 | NIH3T3 tox inactive | NIH3T3 tox 2 inactive
O=C(Cc1ccccc1)N1CCCCN2[C@@H](CO)[C@@H](c3ccc(C#Cc4ccccc4)cc3)[C@@H]2C1	T cruzi growth-1 106 | T cruzi growth-2 100 | T cruzi growth-3 102 | NIH3T3 tox 120 | NIH3T3 tox 2 105
N#Cc1cccc(-c2ccc([C@@H]3[C@@H](CO)N4CCCCN(C(=O)Cc5ccncc5)C[C@@H]34)cc2)c1	none
COC(=O)[C@H]1[C@H](CO)[C@H]2Cn3c(ccc(-c4cccc(OC)c4)c3=O)[C@@H]1N2CC1CC1	none (no result: Pf Dd2 growth)
COc1ccc(OC(=O)N(C)C[C@@H]2OCc3ccccc3-c3c(n(C)c4ccccc34)C(=O)N([C@@H](C)CO)C[C@@H]2C)cc1	none (no result: T cruzi growth-1)
CCCC#Cc1ccc([C@H]2[C@@H](CO)N3CCCCN(C(=O)Cc4ccccn4)C[C@H]23)cc1	none
Cc1ccc(OC(=O)N(C)C[C@@H]2OCc3ccccc3-c3c(n(C)c4ccccc34)C(=O)N([C@H](C)CO)C[C@@H]2C)cc1	none (no result: T cruzi growth-1)
COC(=O)C[C@@H]1CC[C@@H]2NC[C@H](O)COC[C@H]2O1	none
COC(=O)[C@H]1[C@H](CO)[C@H]2Cn3c(ccc(-c4cccnc4)c3=O)[C@@H]1N2S(=O)(=O)c1ccccc1F	none
OC[C@H]1[C@H]2c3ccccc3NC[C@H]2N1Cc1cccnc1	none
COC(=O)[C@@H]1[C@@H](CO)[C@@H]2Cn3c(ccc(-c4cccc(F)c4)c3=O)[C@H]1N2Cc1ccccc1	none
COC(=O)[C@H]1[C@H](CO)[C@H]2Cn3c(ccc(-c4cccc(F)c4)c3=O)[C@@H]1N2C(=O)CC1CC1	none (no result: Pf Dd2 growth)
N#Cc1cccc(-c2ccc([C@@H]3[C@H](CO)N4CCCCN(C(=O)Cc5ccncc5)C[C@@H]34)cc2)c1	none
O=C(Cc1cccnc1)N1CCCCN2[C@H](CO)[C@H](c3ccc(C#CC4CCCC4)cc3)[C@@H]2C1	T cruzi growth-1 111 | T cruzi growth-2 inactive | T cruzi growth-3 inactive | NIH3T3 tox inactive | NIH3T3 tox 2 78
N#Cc1cccc(-c2ccc([C@H]3[C@@H](CO)N4CCCCN(C(=O)Cc5ccncc5)C[C@H]34)cc2)c1	none
O=C(Cc1ccccc1)N1CCCCN2[C@H](CO)[C@H](c3ccc(C#CC4(O)CCCC4)cc3)[C@H]2C1	T cruzi growth-1 100 | T cruzi growth-2 inactive | T cruzi growth-3 inactive | NIH3T3 tox inactive | NIH3T3 tox 2 30
O=C(Cc1ccncc1)N1CCCCN2[C@@H](CO)[C@H](c3ccc(C#Cc4ccccc4F)cc3)[C@@H]2C1	T cruzi growth-1 112 | T cruzi growth-2 112 | T cruzi growth-3 inactive | NIH3T3 tox 50 | NIH3T3 tox 2 104
N#Cc1cccc(-c2ccc([C@H]3[C@@H](CO)N4CCCCN(C(=O)Cc5ccncc5)C[C@@H]34)cc2)c1	T cruzi growth-1 102 | T cruzi growth-2 inactive | T cruzi growth-3 inactive | NIH3T3 tox inactive | NIH3T3 tox 2 inactive
O=C(Cc1ccccc1)N1CCCCN2[C@@H](CO)[C@H](c3ccc(C#Cc4ccccc4)cc3)[C@@H]2C1	T cruzi growth-1 111 | T cruzi growth-2 108 | T cruzi growth-3 105 | NIH3T3 tox 43 | NIH3T3 tox 2 103
O=C(Cc1ccccc1)N1CCCCN2[C@H](CO)[C@H](c3ccc(C#Cc4ccccc4)cc3)[C@@H]2C1	T cruzi growth-1 120 | T cruzi growth-2 102 | T cruzi growth-3 115 | NIH3T3 tox inactive | NIH3T3 tox 2 103
O=C(Cc1ccccc1)N1CCCCN2[C@H](CO)[C@@H](c3ccc(C#CC4(O)CCCC4)cc3)[C@@H]2C1	none
COCC#Cc1ccc([C@H]2[C@H](CO)N3CCCCN(C(=O)Cc4ccccn4)C[C@@H]23)cc1	none
N#Cc1cccc(-c2ccc([C@@H]3[C@H]4CN(C(=O)Cc5ccncc5)CCCCN4[C@H]3CO)cc2)c1	T cruzi growth-1 108 | T cruzi growth-2 inactive | T cruzi growth-3 inactive | NIH3T3 tox inactive | NIH3T3 tox 2 inactive
